Data taken from PubChem BioAssay (NCI).
About 83,000 compounds went through this panel and 20% of them were active in at least one assay; those are over-represented in the sample as a whole.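 Compound tested at a single concentration for 48 hours in 96-well plates; a percent growth value below 10 was scored as active.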 Values without a mark were called inactive. Activity calls are given as the source filed them.

Legend:
Experiment in all cases: NCI-60 one-dose screen, 48 h (100 = growth as untreated, 0 = no growth, -100 = all killed)
Conditions in all cases: 10 µM unless noted
[1] = tested on: HCT-15 colon
[2] = tested on: HT29 colon
[3] = tested on: SNB-75 CNS
[4] = tested on: SNB-19 CNS
[5] = tested on: U251 CNS
[6] = tested on: PC-3 prostate
[7] = tested on: SK-MEL-5 melanoma
[8] = tested on: UACC-62 melanoma
[9] = tested on: LOX IMVI melanoma
[10] = tested on: SK-MEL-28 melanoma
[11] = tested on: SK-MEL-2 melanoma
[12] = tested on: EKVX NSCLC
[13] = tested on: SN12C renal
[14] = tested on: UO-31 renal
[15] = tested on: TK-10 renal
[16] = tested on: ACHN renal
[17] = tested on: CAKI-1 renal
[18] = tested on: A498 renal
[19] = tested on: CCRF-CEM leukemia
[20] = tested on: MOLT-4 leukemia

| Compound | growth [1] | growth [2] | growth [3] | growth [4] | growth [5] | growth [6] | growth [7] | growth [8] | growth [9] | growth [10] | growth [11] | growth [12] | growth [13] | growth [14] | growth [15] | growth [16] | growth [17] | growth [18] | growth [19] | growth [20] |
| --- | --- | --- | --- | --- | --- | --- | --- | --- | --- | --- | --- | --- | --- | --- | --- | --- | --- | --- | --- | --- |
| COc1cc(/C=C/C(=O)c2cnn(-c3cc(=O)[nH]c4ccc(Cl)cc34)c2C)cc(OC)c1OC | -40.2% (active) | -71.9% (active) | -11.4% (active) | -68.9% (active) | -65.7% (active) | -26.9% (active) | -88.9% (active) | -49.1% (active) | -60.8% (active) | -69.2% (active) | -80.6% (active) | -4.28% (active) | 0.0215% (active) | -72.6% (active) | 0.154% (active) | -35.4% (active) | -68.4% (active) | -21.5% (active) | -16.7% (active) | -10.9% (active) |
| C[C@@H]1[C@H]2C[C@@H](C[C@H]1NCc1nc3ccccc3n1C1CCCCCC1)C2(C)C | 27.3% | 51.4% | 82% | 59.3% | 67.2% | 37.1% | 4.99% (active) | 47.9% | 44% | 77.5% | 70.6% | 68.3% | 39.8% | 44.4% | 90.8% | 59.5% | 55.5% | 88.9% | 58% | 33.6% |
| O=C(CSc1nnc(-c2ccc(-c3nc4ccccc4[nH]3)cc2)o1)Nc1ccc(Cl)cc1 | 19.3% | 26.6% | 62.4% | -37.3% (active) | -75.4% (active) | 7.32% (active) | 34.1% | 23.9% | -92.4% (active) | -85% (active) | 70.6% | 16.2% | 19.6% | 57.8% | 59.5% | -86.8% (active) | 17.1% | 132% | 32.5% | 6.05% (active) |
| CC(C)(C)C(=O)C1CC(C#N)=C2C=Cc3c(ccc4ccccc34)N21 (stereo not given) | 88.3% | 90.4% | -5.13% (active) | 60.1% | 75.2% | 80% | 91.1% | 91.1% | 95.5% | 106% | 92.4% | 79.7% | 92.4% | 90.5% | 92.6% | 85.2% | 86.7% | 144% | 91.4% | 81.6% |
| CCCCCCCCCc1ccc(C(=O)Nc2cc(C)ccc2C(=O)OC)cc1 | 103% | 98.9% | 117% | 106% | 112% | 105% | 102% | 83.7% | 102% | 107% | 111% | 109% | 101% | 98.4% | 121% | 109% | 98.8% | 128% | 87.9% | 97.5% |
| COc1ccc2c(c1)N=c1c-2cc2c(O)[nH]c(=S)n2c1=O | 27.3% | 12.3% | 6.9% (active) | 59.8% | 30.9% | 37.7% | 13.5% | 34.4% | 32.6% | 72.6% | 41.9% | 48.7% | 35.6% | 47.8% | 73.5% | 44.9% | 29.7% | 105% | 11.1% | 35.1% |
| Cc1nn(-c2ccccc2)c2nc(C)n(C(=O)N/N=C/c3cccc([N+](=O)[O-])c3)c(=O)c12 | 63.5% | 88.6% | 75.4% | 94.1% | 93.1% | 92.9% | 90.7% | 73.5% | 82.7% | 97.8% | 92.9% | 49.3% | 94.4% | 81.4% | 138% | 91% | 90.8% | 136% | 71.2% | 79.2% |
| N#CC1=C(c2cccs2)Nc2c(c(-c3ccccc3)nn2-c2ccccc2)C12C(=O)Nc1ccccc12 (stereo not given) | 11.9% | 6.67% (active) | 60.5% | 25.4% | 11.6% | 6.98% (active) | 23.9% | 48.5% | 61.6% | 15.2% | 90.1% | 14.8% | 55.3% | 18.2% | 18.1% | -26.9% (active) | 63.4% | -14.9% (active) | 6.02% (active) | 15% |
| Cc1ccc(-c2cc(C(=O)N=Nc3c(O)[nH]c4ccc(F)cc34)c3ccccc3n2)cc1 | 7.85% (active) | 36.3% | 56.7% | 41.9% | -30.9% (active) | 77.6% | 59.2% | 59.9% | 1.93% (active) | 14.5% | 107% | 29.8% | 18.1% | 77.5% | 106% | 42.8% | 62.9% | 187% | 92.4% | 65.3% |
| COc1ccccc1Nc1nnc(-c2c[nH]c3ccccc23)o1 | 11.5% | 7.44% (active) | 44% | 43.4% | 4.61% (active) | 16.4% | -32.7% (active) | 22.9% | 7.77% (active) | 49.2% | -13.6% (active) | 10.2% | 14.5% | 32.5% | 22.8% | 23.1% | 22% | 81.9% | 8.16% (active) | 1.78% (active) |
| COc1ccc(CCC2NCCc3c(Br)c4c(c(OC)c32)OCO4)cc1 (stereo not given) | 7.93% (active) | 2.11% (active) | -4.42% (active) | 12.1% | 7.13% (active) | 26.5% | -17% (active) | -32.5% (active) | -27.5% (active) | 1.12% (active) | -16.9% (active) | 24.4% | 13.2% | 21.1% | 44% | 15.5% | 16.5% | 79% | 19.6% | 9.59% (active) |
| Cn1cc(-c2cc(N)n3nc(-c4c[nH]c5ccc(F)cc45)cc3n2)c2cccnc21 | -52.3% (active) | -70.1% (active) | -48.5% (active) | -24.8% (active) | -84.7% (active) | -45.3% (active) | -98.4% (active) | -93.6% (active) | -97.9% (active) | -92.6% (active) | 86.8% | -64.9% (active) | -80.6% (active) | -75.8% (active) | -68.7% (active) | -93.8% (active) | -70.7% (active) | -74.8% (active) | -34.6% (active) | -30.1% (active) |
| CN1CCN(C(=O)CCN(C(=O)Oc2cc3c(c4ccccc24)[C@H](CCl)CN3C(=O)c2cc3cc(OCCCN4CCC4)ccc3[nH]2)[C@H]2CCSSC2)CC1 | -37% (active) | -69.8% (active) | -58.5% (active) | -50.7% (active) | -65.9% (active) | -65% (active) | -93.7% (active) | -81.9% (active) | -71.8% (active) | -89.2% (active) | -83% (active) | -89.3% (active) | 0.64% (active) | -37.7% (active) | -25.7% (active) | -30.5% (active) | -58.3% (active) | -40.9% (active) | -35.6% (active) | -35.3% (active) |
| COc1ccc(-c2cc(C(=O)Oc3ccc(C=O)cc3OC)nn2-c2ccc(S(C)(=O)=O)cc2)cc1 | 81.9% | 110% | 99.9% | 94.5% | 101% | 90.7% | 98% | 88% | 90.1% | 117% | 110% | 98% | 90.7% | 78.2% | 147% | 106% | 98.3% | 126% | 83.6% | 86.6% |
| N#CC1=C(c2cccs2)Nc2c(c(-c3ccccc3)nn2-c2ccccc2)C12C(=O)Nc1ccc(Br)cc12 (stereo not given) | -6.66% (active) | -32.8% (active) | -39.5% (active) | 7.99% (active) | -47.8% (active) | -3.33% (active) | 0.371% (active) | -52.3% (active) | -11.3% (active) | -69.6% (active) | -17.2% (active) | 7.42% (active) | -13.7% (active) | 6.38% (active) | 12.1% | -11% (active) | 9.64% (active) | -10.8% (active) | 1.86% (active) | -3.33% (active) |
